{"source": "the supplement of paper PMC3334620", "note": "Whole data set: some 33,000 sequences, median “E-score (-0.5 to 0.5)” near -0.016, cut for the highest 2% near 0.32. The sample holds the highest values, similar sequences and a random draw of the others, so the mix is not that of the screen.", "data": [{"molecular_target": "T1, Stp1 (UniProt B3LFK1)", "T1 sequence": "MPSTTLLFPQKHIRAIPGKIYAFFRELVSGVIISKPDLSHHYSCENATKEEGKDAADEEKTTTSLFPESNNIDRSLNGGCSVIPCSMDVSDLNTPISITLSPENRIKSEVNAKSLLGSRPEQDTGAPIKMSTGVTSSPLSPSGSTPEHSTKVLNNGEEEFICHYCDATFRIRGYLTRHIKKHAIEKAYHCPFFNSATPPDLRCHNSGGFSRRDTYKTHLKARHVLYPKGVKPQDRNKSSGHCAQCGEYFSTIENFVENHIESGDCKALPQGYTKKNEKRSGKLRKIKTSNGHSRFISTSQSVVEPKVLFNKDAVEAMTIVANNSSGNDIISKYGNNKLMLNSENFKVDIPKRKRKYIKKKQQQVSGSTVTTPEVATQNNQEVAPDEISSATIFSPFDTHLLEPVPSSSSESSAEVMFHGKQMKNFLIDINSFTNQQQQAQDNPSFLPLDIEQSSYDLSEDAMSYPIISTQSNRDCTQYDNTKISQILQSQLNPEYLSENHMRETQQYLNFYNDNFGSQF", "assay": "PBM E-score (8-mer binding enrichment) (E-score (-0.5 to 0.5)); higher = stronger / more preferred TF binding", "details": "protein concentration: 200 nM; construct: GST-full length", "summary_of_the_method": "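Using PURExpress in vitro transcription/translation, GST-tagged yeast transcription factors were made in full-length or DNA-binding-domain form. These were applied at about 100-200 nM to double-stranded universal all-10-mer Agilent arrays, and bound protein was detected with fluorescent anti-GST. Scans were normalised with masliner before the Universal PBM Analysis Suite assigned E-scores to ungapped eight-base words pooled with their reverse complements.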", "values": [{"sequence": "CGGCAATA", "PBM E-score": 0.352}, {"sequence": "ATCAGCAT", "PBM E-score": 0.0572}, {"sequence": "AAGGGATA", "PBM E-score": -0.00219}, {"sequence": "ACGGCGAA", "PBM E-score": 0.465}, {"sequence": "ATCGTAGG", "PBM E-score": -0.121}, {"sequence": "TAACGCCA", "PBM E-score": 0.133}, {"sequence": "CCGCCACG", "PBM E-score": 0.0257}, {"sequence": "CGCGCGAA", "PBM E-score": 0.129}, {"sequence": "AGGCCGCA", "PBM E-score": 0.162}, {"sequence": "GCCGTTCC", "PBM E-score": 0.432}, {"sequence": "GCGTTGAA", "PBM E-score": 0.138}, {"sequence": "ATACGGCC", "PBM E-score": 0.406}, {"sequence": "GGGCGGGA", "PBM E-score": -0.11}, {"sequence": "ACCTATGG", "PBM E-score": -0.0452}, {"sequence": "AGCCTCGC", "PBM E-score": 0.0691}, {"sequence": "TCGCCTCA", "PBM E-score": 0.281}, {"sequence": "CCACGCGG", "PBM E-score": 0.18}, {"sequence": "AGATTTCC", "PBM E-score": -0.00021}, {"sequence": "GTTCTGTA", "PBM E-score": 0.0215}, {"sequence": "AAAGCCGG", "PBM E-score": 0.135}, {"sequence": "GAAAGGAC", "PBM E-score": 0.0713}, {"sequence": "ACGGTGCG", "PBM E-score": 0.173}, {"sequence": "ATACGCCA", "PBM E-score": 0.0267}, {"sequence": "ACCTCACC", "PBM E-score": -0.128}, {"sequence": "ATCGTTCG", "PBM E-score": 0.0636}, {"sequence": "CGGCAAGC", "PBM E-score": 0.124}, {"sequence": "TACGGTAA", "PBM E-score": 0.157}, {"sequence": "GATCCTAA", "PBM E-score": -0.164}, {"sequence": "ATCCGTCA", "PBM E-score": -0.0596}, {"sequence": "TAGCCGGA", "PBM E-score": -0.0486}, {"sequence": "CCGCGTCG", "PBM E-score": 0.355}, {"sequence": "CGCCTTAA", "PBM E-score": 0.211}, {"sequence": "AACGCACA", "PBM E-score": -0.0113}, {"sequence": "ACAGGGTA", "PBM E-score": -0.125}, {"sequence": "CGTGCCAG", "PBM E-score": 0.172}, {"sequence": "GCCGCTTA", "PBM E-score": 0.39}, {"sequence": "AGCTATGA", "PBM E-score": -0.183}, {"sequence": "CACCTGCC", "PBM E-score": 0.055}, {"sequence": "ATCAGTTG", "PBM E-score": 0.00725}, {"sequence": "CCGTTTAC", "PBM E-score": 0.235}, {"sequence": "GGCGTTTA", "PBM E-score": 0.337}, {"sequence": "AAAGCACG", "PBM E-score": 0.0591}, {"sequence": "CGGCGCAC", "PBM E-score": 0.409}, {"sequence": "CCGGCACG", "PBM E-score": 0.27}, {"sequence": "ACCGCCTC", "PBM E-score": -0.0359}, {"sequence": "CCCGCGGG", "PBM E-score": 0.104}, {"sequence": "GACTTGGC", "PBM E-score": -0.232}, {"sequence": "CAGTCGGG", "PBM E-score": -0.14}, {"sequence": "AGCCGTAT", "PBM E-score": 0.435}, {"sequence": "CCGGCAAG", "PBM E-score": -0.0231}, {"sequence": "GCGCGCGC", "PBM E-score": 0.396}, {"sequence": "GCACGTGC", "PBM E-score": 0.352}, {"sequence": "TCCGCTCA", "PBM E-score": -0.102}, {"sequence": "GGCGCCGA", "PBM E-score": 0.421}, {"sequence": "CCGCACGC", "PBM E-score": 0.323}, {"sequence": "ACGTATGA", "PBM E-score": 0.15}, {"sequence": "AGCGCCCG", "PBM E-score": -0.00709}, {"sequence": "AGTTGATG", "PBM E-score": -0.0271}, {"sequence": "TCGCGGAA", "PBM E-score": -0.0668}, {"sequence": "ATGTCCTC", "PBM E-score": -0.113}, {"sequence": "CTTCAGAC", "PBM E-score": -0.00198}, {"sequence": "AAGCGGAG", "PBM E-score": -0.0617}, {"sequence": "GAGTACGA", "PBM E-score": 0.0292}, {"sequence": "GCGTATGA", "PBM E-score": 0.09}, {"sequence": "GTCGGCTA", "PBM E-score": -0.0709}, {"sequence": "GACCTTTA", "PBM E-score": -0.0597}, {"sequence": "AAAAGCCC", "PBM E-score": -0.145}, {"sequence": "AGCAAGGC", "PBM E-score": 0.29}, {"sequence": "TATGGCGA", "PBM E-score": 0.0899}, {"sequence": "GCCGCGTA", "PBM E-score": 0.465}, {"sequence": "ACGGCGGA", "PBM E-score": 0.314}, {"sequence": "TAATAGTA", "PBM E-score": 0.24}, {"sequence": "AGGGAAAA", "PBM E-score": 0.0119}, {"sequence": "AGCCAAAC", "PBM E-score": 0.00731}, {"sequence": "CCCTAGGA", "PBM E-score": -0.314}, {"sequence": "CCCACGGC", "PBM E-score": 0.417}, {"sequence": "CACTGCCG", "PBM E-score": 0.336}, {"sequence": "TAAAGTGA", "PBM E-score": 0.135}, {"sequence": "ATTCGCCA", "PBM E-score": 0.0506}, {"sequence": "ATTGGCGC", "PBM E-score": 0.189}, {"sequence": "CCAGAACC", "PBM E-score": -0.154}, {"sequence": "AAAATGCC", "PBM E-score": 0.352}, {"sequence": "ATGGCTCG", "PBM E-score": -0.0567}, {"sequence": "ATTTGCCG", "PBM E-score": 0.335}, {"sequence": "ACCGCGCA", "PBM E-score": 0.0261}, {"sequence": "CTACCGCA", "PBM E-score": 0.0499}, {"sequence": "ATGGCATG", "PBM E-score": 0.22}]}]}
